Screening data from PubChem BioAssay.
DT40 TDP1 no CPT = qHTS for Inhibitors of human tyrosyl-DNA phosphodiesterase 1 (TDP1): qHTS in cells in absence of CPT | DT40 Tdp1-/- hTDP1 cells, no CPT, ATP luminescence, 48 h | Potency, µM (doses to about 46.2 µM), for the others: at the top dose activity change, negative = growth inhibition, usual class: inhibitors | 420,000 compounds, 15% hits; further: potency means the concentration at half of the fitted maximal effect; nearly all actives have a fitted effect of over 55% in size
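No-CPT arm: Tdp1-/-;hTDP1 DT40 cells (400/well) plus compounds, incubated ≥48 hr at 37 °C. Readout CellTiter-Glo luminescence.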
ELG1 repair inh = inhibitors of ELG1-dependent DNA repair in HEK293T cells | HEK293T ELG1-luciferase reporter, luminescence, 16 h; DNA damage induced by 5-fluorouridine | Potency, µM (series often up to 46.1 µM), for the others: at the highest dose activity change, negative = inhibition, most hits filed as inhibitors | 330,000 compounds, 2.3% hits | AID 504467; further: potency means the concentration at half of the fitted maximal effect; nearly all actives have a fitted effect of over 55% in size
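Step one: seed 2,000 cells per well. Step two: pin-transfer compound or DMSO alongside 5-fluorouridine. Step three: incubate 16 hr, 37 °C, 5% CO2. Step four: add ONE-Glo, wait 30 min, read luminescence.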
Gal4-VP16 FLuc = Gal4-VP16 reporter inhibition counter-screen; Drosophila S2 Gal4-VP16 UAS-luciferase, luminescence, 20 h; Potency, µM (top dose mostly 53.6 µM), for inactives: at the highest dose activity, negative = inhibition, actives largely listed as inhibitors; 310,000 compounds, 3.5% hits;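 further: Gal4-VP16 expression switched on by copper sulfate through the metallothionein promoter; potency means the concentration at half of the fitted maximal effect; nearly all actives have a fitted effect of over 50% in size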
RORg inh = inhibitors of mouse ROR gamma transcriptional activity | P51450 | Drosophila S2 Gal4-RORgamma UAS-luciferase reporter, 20 h | Potency, µM (highest dose often 53.6 µM), for inactives: top-dose activity change, negative = inhibition, actives largely listed as inhibitors | 310,000 compounds, 5.4% hits | AID 2551; further: potency means the concentration at half of the fitted maximal effect; nearly all actives have a fitted effect of over 60% in size
Target sequence (P51450 whole entry, looked up, the tested form may be a part): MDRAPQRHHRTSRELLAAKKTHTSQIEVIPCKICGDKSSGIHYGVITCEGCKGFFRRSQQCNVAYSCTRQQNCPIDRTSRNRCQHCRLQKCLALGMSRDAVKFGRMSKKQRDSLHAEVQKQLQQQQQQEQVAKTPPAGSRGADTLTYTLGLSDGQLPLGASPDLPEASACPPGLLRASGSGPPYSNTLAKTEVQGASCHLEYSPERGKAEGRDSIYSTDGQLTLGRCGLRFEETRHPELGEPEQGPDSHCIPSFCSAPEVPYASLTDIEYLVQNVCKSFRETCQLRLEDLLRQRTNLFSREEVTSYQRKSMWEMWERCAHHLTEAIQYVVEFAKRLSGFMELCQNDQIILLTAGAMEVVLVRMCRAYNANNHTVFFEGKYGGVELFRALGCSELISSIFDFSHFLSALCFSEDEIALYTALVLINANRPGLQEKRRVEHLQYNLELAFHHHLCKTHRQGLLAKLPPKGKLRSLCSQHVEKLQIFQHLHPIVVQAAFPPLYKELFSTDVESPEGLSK
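Compounds are pin-transferred onto Drosophila Schneider cells expressing a copper-inducible Gal4–ROR gamma transactivation domain fusion. After 1 hr, copper sulfate is added to 700 uM final; luciferase is read 20 hr later.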
DT40 TDP1 CPT = DT40-hTDP1 cell growth loss with CPT. chicken DT40 Tdp1-/-;hTDP1 cells + 20 nM CPT, ATP luminescence, 48 h. Potency, µM (highest dose often 46.2 µM), for inactives: at the top dose activity change, negative = growth inhibition, most hits filed as inhibitors. 420,000 compounds, 12% hits. AID 686979; further: potency means the concentration at half of the fitted maximal effect; nearly all actives have a fitted effect of over 55% in size
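Chicken DT40 Tdp1-/- cells complemented with human TDP1, 400 cells/well, exposed to compounds plus 20 nM camptothecin for at least 48 h at 37 C; viability read as ATP content by CellTiter-Glo luminescence.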
IL1B secr inh = inflammasome signaling inhibition, IL-1 beta readout; THP-1 LPS/ATP IL-1B secretion, AlphaLISA, 16 h; hits give low values; activity change, % at 57.5 µM; 360,000 compounds, 4.7% hits; in the data active means activity change below about -50%; inconclusive means mostly about -30% to -49%
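Secreted IL-1B measured by AlphaLISA bead assay after 16 h compound exposure of THP-1 cells; compounds (final up to 57.5 uM) added 1 h before LPS (250 ng/mL) and ATP (1.25 mM) stimulation; lower signal means less secretion.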
An asterisk follows results filed as active; [ ] = remark or other dose. Rows were chosen to be rich in hits. Some 21% of all compounds tested hit in one or more screens of this group. Unless noted, the call rests on the fitted dose curve; in most records, active means well fitted curve in the direction sought with a large enough effect; inconclusive means small, poorly fitted or top-dose-only effect, or another doubt; inactive means no such curve, though single readings can be large; an effect the other way counts as inactive or inconclusive. On the % scale 0 is the no-effect control and ±100 the full control effect.

What do the screens show for `COc1ccc(NC(=O)C2Cc3c(-c4cccc(C(N)=O)c4)ccnc3O2)cc1OC` (stereo unspecified)?
DT40 TDP1 no CPT: 7.3µM*; DT40 TDP1 CPT: 12µM*; IL1B secr inh: 16

How did CCS(=O)(=O)NCC(c1cccnc1)N1CCN(c2ccccc2OC)CC1 (stereo unspecified) do in these assays?
DT40 TDP1 no CPT: -15%; ELG1 repair inh: 1%; Gal4-VP16 FLuc: 3%; RORg inh: -4%; DT40 TDP1 CPT: -14%; IL1B secr inh: -10

How did CC(C)(C)c1cn(-c2ccc(F)cc2)c(=S)[nH]1 do in these assays?
DT40 TDP1 no CPT: 1%; ELG1 repair inh: 1%; Gal4-VP16 FLuc: 10µM*; RORg inh: 8.9µM*; DT40 TDP1 CPT: 6%; IL1B secr inh: 0

How did Cc1cc(/C=C2\SC(=Nc3ccc(F)cc3)NC2=O)c(C)n1-c1ccc(S(N)(=O)=O)cc1 do in these assays?
DT40 TDP1 no CPT: 5.2µM*; ELG1 repair inh: inconclusive; Gal4-VP16 FLuc: inconclusive; RORg inh: -24%; DT40 TDP1 CPT: 5.2µM*; IL1B secr inh: -8

Results for C=C(/C=C/c1ccc(N(C)C)cc1)c1nc2ccccc2s1 ?
DT40 TDP1 no CPT: 0.11µM*; DT40 TDP1 CPT: 0.089µM*

How did COc1cc(CN(C)CC(=O)c2[nH]c(C)c(C(C)=O)c2C)ccc1OC(F)F do in these assays?
DT40 TDP1 no CPT: 3.7µM*; ELG1 repair inh: inconclusive; Gal4-VP16 FLuc: 2.8µM*; RORg inh: 3%; DT40 TDP1 CPT: 8.2µM*; IL1B secr inh: -28

Results for CN1C(=O)C(C)(C)c2cc(S(=O)(=O)N3CCCC3C(=O)NCc3ccc(F)cc3)ccc21 (stereo unspecified) ?
DT40 TDP1 no CPT: -20%; ELG1 repair inh: 2%; Gal4-VP16 FLuc: -2%; RORg inh: 0%; DT40 TDP1 CPT: 1%; IL1B secr inh: 18

How did COc1ccc(C2=Nn3c(nnc3-c3cccc(OC)c3)SC2)cc1 do in these assays?
Gal4-VP16 FLuc: 2%; RORg inh: 85%

How did CC1=C(C(=O)Nc2ccccc2C)C(c2ccncc2)n2nc(SCc3ccccc3)nc2N1 (stereo unspecified) do in these assays?
DT40 TDP1 no CPT: -9%; DT40 TDP1 CPT: -11%

How did O=C(NC(NC(=S)Nc1ccc(Cl)cc1)C(Cl)(Cl)Cl)c1ccco1 (stereo unspecified) do in these assays?
DT40 TDP1 no CPT: inconclusive; ELG1 repair inh: -12%; Gal4-VP16 FLuc: -6%; RORg inh: inconclusive; DT40 TDP1 CPT: inconclusive; IL1B secr inh: -102*

How did CCCCn1c(SCC(=O)NCCCOC)nc2c(sc3ccccc32)c1=O do in these assays?
DT40 TDP1 no CPT: -13%; DT40 TDP1 CPT: -8%

Results for CC(C)CC1(C)N=C(c2ccccc2)C(=S)N1 (stereo unspecified) ?
DT40 TDP1 no CPT: inconclusive; ELG1 repair inh: 5%; Gal4-VP16 FLuc: 2.8µM*; RORg inh: 2.8µM*; DT40 TDP1 CPT: -18%; IL1B secr inh: -11

How did Cc1cccc(N2CCN(C(=O)c3ccc(N4CCCC4=O)cc3)CC2)c1C do in these assays?
DT40 TDP1 no CPT: 23µM*; ELG1 repair inh: 18µM*; Gal4-VP16 FLuc: -2%; RORg inh: -7%[10 µM]; DT40 TDP1 CPT: 12µM*; IL1B secr inh: -25

Results for CC(=O)OCC(=O)Nc1ccc(SC(F)F)cc1 ?
DT40 TDP1 no CPT: -9%; ELG1 repair inh: 0%; Gal4-VP16 FLuc: 17%; RORg inh: 13%; DT40 TDP1 CPT: inconclusive; IL1B secr inh: -18

What do the screens show for `COc1ccc(C(=O)NCCCOc2cccnc2)cc1OC1CCN(C(C)=O)CC1`?
DT40 TDP1 no CPT: -21%; ELG1 repair inh: 7%; Gal4-VP16 FLuc: 7%; RORg inh: -6%; DT40 TDP1 CPT: -1%; IL1B secr inh: 0

What do the screens show for `CCn1c(SCc2cccc(C(F)(F)F)c2)nnc1-c1ccco1`?
DT40 TDP1 no CPT: -11%; ELG1 repair inh: 2%; Gal4-VP16 FLuc: -1%; RORg inh: 9%; DT40 TDP1 CPT: -13%; IL1B secr inh: -1

What do the screens show for `C=CCc1ccc(O)c(-c2cc(CC=C)ccc2O)c1`?
DT40 TDP1 no CPT: 21µM*; ELG1 repair inh: 7%; Gal4-VP16 FLuc: inconclusive; RORg inh: 14%; DT40 TDP1 CPT: 15µM*; IL1B secr inh: 14

Results for CC/C(=N\NC(=S)Nc1ccc(OC)cc1)c1ccc(OC(F)F)cc1 ?
DT40 TDP1 no CPT: 5.8µM*; ELG1 repair inh: -15%; Gal4-VP16 FLuc: inconclusive; RORg inh: 13µM*; DT40 TDP1 CPT: 2.9µM*; IL1B secr inh: 17

How did COC(=O)C1=C(C(=O)OC)[C@]2([C@H]3CCCCN[C@@H](Cc4ccccc4)C(=O)N3Cc3ccccc3)C=C[C@H]1O2 do in these assays?
DT40 TDP1 no CPT: 6.5µM*; ELG1 repair inh: -2%; DT40 TDP1 CPT: 5.8µM*; IL1B secr inh: -4

Results for CCC1=Nc2cc(C(=O)NCc3ccco3)ccc2Sc2ccccc21 ?
DT40 TDP1 no CPT: 4.6µM*; ELG1 repair inh: -1%; Gal4-VP16 FLuc: 2%; RORg inh: 19%[10 µM]; DT40 TDP1 CPT: 3.3µM*; IL1B secr inh: 73

How did O=C(NCCCN1CCCCCC1)[C@@H](c1ccccc1)C1CCCCC1 do in these assays?
DT40 TDP1 no CPT: 11µM*; Gal4-VP16 FLuc: 1%; RORg inh: 1%; DT40 TDP1 CPT: 11µM*

How did CCc1ccccc1NS(=O)(=O)c1cc(Br)cc2c1N(C(=O)C1CC1)CC2 do in these assays?
DT40 TDP1 no CPT: 18µM*; DT40 TDP1 CPT: 16µM*

What do the screens show for `Cc1ccccc1NC(=S)NNC(=O)c1ccco1`?
DT40 TDP1 no CPT: 22%; ELG1 repair inh: inconclusive; DT40 TDP1 CPT: -8%; IL1B secr inh: 14

What do the screens show for `COc1ccc(C)cc1NC(=O)C(=O)NCCc1sc(-c2ccc(Cl)cc2)nc1C`?
DT40 TDP1 no CPT: -27%; DT40 TDP1 CPT: -9%

Results for Cc1ccc(-n2cc(-c3ccccc3)c3c(N4CCOCC4)ncnc32)cc1 ?
DT40 TDP1 no CPT: inconclusive; ELG1 repair inh: inconclusive; Gal4-VP16 FLuc: 1%; RORg inh: 0%; DT40 TDP1 CPT: -29%; IL1B secr inh: inconclusive
